# Measurements published in PubChem BioAssay (NCI).
# Compounds without any hit were thinned out: in the full panel of roughly 79,000, 15% have a hit. A number with no mark means an inactive call. No stated cut-off is given here; in the data, active means growth inhibition above about 70%; inactive means the rest.
# Test: NCI Yeast Anticancer Drug Screen. Data for the sgs1 mgt1 strain (AID 161);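 further: 0% = growth of cultures given vehicle only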
# Details: S. cerevisiae sgs1 mgt1 strain, at 50.0 µM, stronger effect = higher value
# Method in brief: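 Inhibition of yeast growth, normalised to vehicle-treated controls, is reported for a strain bearing genetic alterations in DNA damage repair.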
row,SMILES,growth inhibition [%]
1,COC(=O)[C@H]1C=C[C@H](OC2OC(COC(C)=O)C(OC(C)=O)C(OC(C)=O)C2OC(C)=O)n2c(=O)n(-c3ccccc3)c(=O)n21 (some centres not stated),-1.25
2,Cc1ccc(/C(O)=C/c2nc3ccc([N+](=O)[O-])cc3nc2/C=C(\O)c2ccc(C)cc2)cc1,-23.1
3,CCCCOCN1COCN(COCCCC)C1=O,-0.45
4,CC1CCCC(C)C1O (configuration not stated),-13.9
5,CS(=O)(=O)c1nc2ncnc(N)c2[nH]1,-6.3
6,NC1=Nc2ccccc2Sc2nncn21,-10.7
7,COc1c2cc(C(C)(C)C)cc1CSCc1cc(C(C)(C)C)cc(c1OC)CCCCC2,16.2
8,NCCNC(=O)CCC(CN(CC(=O)O)CC(=O)O)N(CC(=O)O)CC(=O)O (configuration not stated),44
9,O=C(OCCSC(=S)N1CCCCC1)c1ccccc1,2.4
10,Cc1ccccc1C(=O)c1ccc2ccccc2c1,28.2
11,O=C1NCC2Cc3ccccc3C(c3ccccc3)=C12 (configuration not stated),5.6
12,O=C(O)c1cncc(C(=O)O)c1,-14.7
13,OC1CCC2CCCC2C1 (configuration not stated),-2.2
14,O=C1CSC(c2ccc([N+](=O)[O-])cc2)N1c1nc(-c2ccc3c(c2)CCCC3)cs1 (configuration not stated),21.1
15,CC(=O)Oc1c(C)cc2c(c1C)C(C)(C)CN2C(=O)C(C)(C)C,17.6
16,CCC(Oc1ccc(OC)c2c1C(=O)CCC2)C(=O)O (configuration not stated),-18.9
17,NC(=O)C(CC(=O)O)NC(=O)c1ccccc1 (configuration not stated),3.45
18,C=CCC(c1ccccc1)(c1ccccc1)c1ccccc1,3.65
19,NC(Cc1ccc(S(=O)(=O)O)cc1)C(=O)NC(Cc1ccc(S(=O)(=O)O)cc1)C(=O)NC(Cc1ccc(S(=O)(=O)O)cc1)C(=O)O (configuration not stated),27.1
20,CCc1cc2c(c3c1CCCC3=O)CC1(C2)Cc2cc(CC)c3c(c2C1)C(=O)CCC3,-3.6
21,COC(=O)c1nn2c(=O)n(C(C)=O)c3ccccc3c2c1C(=O)OC,9.65
22,COC(=N)c1ncn(Cc2ccccc2)c1N,-11.9

# Test: NCI Yeast Anticancer Drug Screen. Data for the cln2 rad14 strain (AID 165);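 further: 0% = growth equal to vehicle treated cultures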
# Details: S. cerevisiae cln2 rad14 strain, at 50.0 µM, stronger effect = higher value
# Method in brief: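 Each compound was tested on cln2 rad14 yeast. Inhibition of growth was calculated against vehicle-exposed controls.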
row,SMILES,growth inhibition [%]
1,C#CCN(C)Cc1cc(OC)c(OC)c(OC)c1,-10.9
2,O=[N+]([O-])c1ccccc1Sc1ccc2c3c(cccc13)CN(CCCO)C2,6.8
3,O=C1CC(C2OCOC3COCOC32)CC(=O)N1 (configuration not stated),2.3
4,CCCCCc1cc(O)cc2c1Oc1cc(O)cc(C(=O)CCCC)c1C(=O)O2,-9.9
5,Nc1ccc2ccc(S(=O)(=O)O)cc2c1,-23.3
6,CC1C(NNC(N)=O)Oc2cc3c(cc2C1c1ccccc1O)OCO3 (configuration not stated),10.2
7,CC(C)(CO)N=Cc1ccc(Cl)c(Cl)c1,-3.1
8,CC(=O)Oc1ncnc2c1cnn2C,-38.6
9,CC1CCCCN1CCCO (configuration not stated),3.05
10,Nc1ccc(S(=O)(=O)Nc2nc3ccccc3nc2Nc2ccc(S(N)(=O)=O)cc2)cc1,-13.7
11,CCOC(=O)c1ccc(NC(=O)Nc2cc(Cl)ncn2)cc1,-22.9
12,COC(=O)CN1C(=O)OC(c2ccccc2)C1=O (configuration not stated),8.15
13,O=c1[nH]c2cc([N+](=O)[O-])ccc2nc1/C=C(\O)c1ccco1,-0.65
14,FC(F)(F)c1cccc(NC(=S)Nc2ccccc2S)c1,25.6
15,O=C(O)CSc1c(Cl)c(=O)oc2ccc(Cl)cc12,-2
16,Cc1ccc2nc(-c3ccc(CSC(=N)N)cc3)oc(=O)c2c1,20.9
17,CCN(CC)/[N+]([O-])=N/OC,13.4
18,CCCCCCCCCCCCCCCCOC(=O)c1cc([N+](=O)[O-])cc([N+](=O)[O-])c1Sc1ncnc2nc[nH]c12,-2.35
19,COC(=O)[C@H]1C=C[C@H](OC2OC(COC(C)=O)C(OC(C)=O)C(OC(C)=O)C2OC(C)=O)n2c(=O)n(-c3ccccc3)c(=O)n21 (some centres not stated),5.5
20,Cc1ccc(/C(O)=C/c2nc3ccc([N+](=O)[O-])cc3nc2/C=C(\O)c2ccc(C)cc2)cc1,-28.6

row,SMILES,growth inhibition [%]
1,CCCCOCN1COCN(COCCCC)C1=O,6.95
2,CC1CCCC(C)C1O (configuration not stated),12.3
3,CS(=O)(=O)c1nc2ncnc(N)c2[nH]1,-22.4
4,NC1=Nc2ccccc2Sc2nncn21,-10.6
5,COc1c2cc(C(C)(C)C)cc1CSCc1cc(C(C)(C)C)cc(c1OC)CCCCC2,-14.1
6,NCCNC(=O)CCC(CN(CC(=O)O)CC(=O)O)N(CC(=O)O)CC(=O)O (configuration not stated),57
7,O=C(OCCSC(=S)N1CCCCC1)c1ccccc1,-11.9
8,Cc1ccccc1C(=O)c1ccc2ccccc2c1,9.35
9,O=C1NCC2Cc3ccccc3C(c3ccccc3)=C12 (configuration not stated),-6.15
10,O=C(O)c1cncc(C(=O)O)c1,-7.6
11,OC1CCC2CCCC2C1 (configuration not stated),1
12,O=C1CSC(c2ccc([N+](=O)[O-])cc2)N1c1nc(-c2ccc3c(c2)CCCC3)cs1 (configuration not stated),9.3
13,CC(=O)Oc1c(C)cc2c(c1C)C(C)(C)CN2C(=O)C(C)(C)C,-7.15
14,CCC(Oc1ccc(OC)c2c1C(=O)CCC2)C(=O)O (configuration not stated),11.4
15,NC(=O)C(CC(=O)O)NC(=O)c1ccccc1 (configuration not stated),-35
16,C=CCC(c1ccccc1)(c1ccccc1)c1ccccc1,3.55
17,NC(Cc1ccc(S(=O)(=O)O)cc1)C(=O)NC(Cc1ccc(S(=O)(=O)O)cc1)C(=O)NC(Cc1ccc(S(=O)(=O)O)cc1)C(=O)O (configuration not stated),-9.5
18,CCc1cc2c(c3c1CCCC3=O)CC1(C2)Cc2cc(CC)c3c(c2C1)C(=O)CCC3,5.4
19,COC(=O)c1nn2c(=O)n(C(C)=O)c3ccccc3c2c1C(=O)OC,15.8
20,COC(=N)c1ncn(Cc2ccccc2)c1N,-24.4
